Source: PubChem (National Center for Advancing Translational Sciences (NCATS))
TDP1 cell noCPT = qHTS for Inhibitors of human tyrosyl-DNA phosphodiesterase 1 (TDP1): qHTS in cells in absence of CPT; DT40 Tdp1-/- hTDP1 cells, no CPT, ATP luminescence, 48 h; Potency, µM (doses to about 46.2 µM), for the others: at the top dose activity change, negative = growth inhibition, most hits filed as inhibitors; 420,000 tested, 15% active; AID 686978, 2013; note: potency is the fitted concentration of half-maximal effect; nearly all actives have a fitted effect of over 55% in size
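Stably hTDP1-transfected Tdp1-null chicken DT40 cells were treated with library compounds minus camptothecin and grown for at least 48 hr at 37 °C, after which cellular ATP was quantified by luminescence.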
TDP1 cell CPT = growth inhibition of DT40 Tdp1-/-;hTDP1 cells with camptothecin (screen for TDP1 inhibitors). chicken DT40 Tdp1-/-;hTDP1 cells + 20 nM CPT, ATP luminescence, 48 h. Potency, µM (series often up to 46.2 µM), for the others: at the top dose activity change, negative = growth inhibition, actives largely listed as inhibitors. 420,000 tested, 12% active; note: potency is the fitted concentration of half-maximal effect; nearly all actives have a fitted effect of over 55% in size
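Cell growth measured by CellTiter-Glo luminescence after a minimum 48 h, 37 C compound exposure with 20 nM CPT in Tdp1-knockout DT40 cells stably expressing hTDP1, seeded 400/well; qHTS titration format.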
IL-1B inflam inh = blocks inflammasome-driven IL-1 beta release. activity change, % at 57.5 µM. THP-1 LPS/ATP IL-1B secretion, AlphaLISA, 16 h; active compounds read low. 360,000 tested, 4.7% active; in the data active = activity change below about -50%; inconclusive = mostly about -30% to -49%
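THP-1 cells pretreated 1 hr with compounds (up to 57.5 uM final), then stimulated with LPS (250 ng/mL final) plus ATP (1.25 mM final); secreted IL-1B measured by AlphaLISA after 16 hr, decreased signal indicating inhibition.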
ELG1 repair inh = inhibitors of ELG1-dependent DNA repair in HEK293T cells; 330,000 tested, 2.3% active; Potency, µM (highest dose often 46.1 µM), inactives show top-dose activity change, negative = inhibition, most hits filed as inhibitors; HEK293T ELG1-luciferase reporter, luminescence, 16 h; DNA damage induced by 5-fluorouridine; note: potency is the fitted concentration of half-maximal effect; nearly all actives have a fitted effect of over 55% in size
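Quantitative HTS, concentration-response format. 2,000 cells/well co-treated with 5-fluorouridine and compound, 16 hr in 5% CO2 at 37 °C; ONE-Glo luminescence read after 30 min.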
Giardia kill = Giardia lamblia killing | Giardia lamblia trophozoite viability | activity change, % at 7.66 µM, hits read low | 340,000 tested, 0.15% active; in the data active = activity change below about -80%; inconclusive = between about -30% and that limit;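 note: parasites exposed to compound for two days anaerobically before the ATP read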
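Trophozoite viability was measured as ATP-dependent luminescence, read 15-30 min after reagent addition. Before that, parasites at 100 cells/well were exposed to compounds for 48 h, anaerobically, at 37 deg C.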
TDP1 inh = TDP1 (human) enzyme inhibition. 350,000 tested, 0.28% active. recombinant TDP1, AlphaScreen DNA substrate cleavage. Potency, µM (highest dose often 130 µM), for the others: top-dose activity change, negative = inhibition, most hits filed as inhibitors. AID 485290. Q9NUW8; note: potency is the fitted concentration of half-maximal effect; nearly all actives have a fitted effect of over 40% in size
Target sequence (Q9NUW8 whole entry, looked up): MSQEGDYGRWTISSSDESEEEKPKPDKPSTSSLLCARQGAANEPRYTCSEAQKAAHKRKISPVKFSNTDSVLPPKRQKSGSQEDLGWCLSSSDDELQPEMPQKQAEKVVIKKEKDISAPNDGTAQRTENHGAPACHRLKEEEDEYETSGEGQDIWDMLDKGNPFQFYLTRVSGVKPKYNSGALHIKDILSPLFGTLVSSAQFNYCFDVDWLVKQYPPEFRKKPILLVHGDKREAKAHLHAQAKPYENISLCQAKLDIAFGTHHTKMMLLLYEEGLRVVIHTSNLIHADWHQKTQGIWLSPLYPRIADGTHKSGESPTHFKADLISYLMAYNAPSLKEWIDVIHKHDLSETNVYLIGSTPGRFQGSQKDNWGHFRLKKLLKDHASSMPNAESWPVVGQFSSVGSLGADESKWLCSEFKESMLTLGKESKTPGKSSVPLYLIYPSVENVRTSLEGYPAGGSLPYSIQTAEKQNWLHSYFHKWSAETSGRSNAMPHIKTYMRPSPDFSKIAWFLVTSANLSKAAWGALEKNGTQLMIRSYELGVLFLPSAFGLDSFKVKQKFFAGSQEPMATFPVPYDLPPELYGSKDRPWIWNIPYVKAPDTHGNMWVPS
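Recombinant E. coli-expressed Tdp1 (1 nM) preincubated with compound 15 min at RT, then 5'-biotin/3'-phosphotyrosine-FITC DNA substrate (15 nM) added for 5 min. AlphaScreen beads (10 ug/ml) added, 10 min RT; tyrosine-FITC cleavage read as signal loss.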
Numbers without * were called inactive; i = inactive; u = inconclusive; x = not tested or not shown; [ ] = dose if it differs, or a comment. In the library only some 19% were active in any assay of this set; here they are far more common. Unless noted, calls come from the whole dose curve; as a rule, active = well fitted curve in the direction sought with a large enough effect; inconclusive = small, poorly fitted or top-dose-only effect, or another doubt; inactive = no such curve, though single readings can be large; an effect the other way counts as inactive or inconclusive. % is set by controls: 0 for no effect and ±100 for the full control effect.

SMILES | TDP1 cell noCPT | TDP1 cell CPT | IL-1B inflam inh | ELG1 repair inh | Giardia kill | TDP1 inh
CC(C)C[C@@H](CN1CCCC1CN1C(=S)NC[C@@H]1Cc1ccc(O)cc1)N1C[C@H](Cc2ccccc2)N(CCc2ccccc2)C1=S (stereo not given in full) | 14.6µM* | u | -15.6 | x | 12.0 | x
COc1ccccc1-n1cc2c([N+](=O)[O-])cc([N+](=O)[O-])cc2n1 | u | u | -11.2 | 10.4% | -85.3* | x
CCOCCn1c(=NC(=O)c2ccc(S(=O)(=O)N3CCOCC3)cc2)sc2cc(S(N)(=O)=O)ccc21 | u | u | 43.0 | 18.3µM* | -18.3 | 2.5%
O=c1[nH]c(Sc2ccc([N+](=O)[O-])cc2[N+](=O)[O-])nc2ccccc12 | 13µM* | 3.26µM* | -22.5 | x | -20.8 | x
C/C(=N\OCC(=O)Nn1c(=O)[nH]c2ccccc2c1=O)c1ccccc1 | u | -5.5% | 10.3 | -2.0% | 17.3 | 3.5%
CCOC(=O)C1CCCN(C(=O)CCc2nnc(-c3ccc(C(C)=O)s3)o2)C1 (stereo not given) | -1.5% | 9.8% | 3.7 | u | -25.4 | 9.6%
O=[N+]([O-])c1ccc(/C=N/NC(=S)Nc2ccccc2C(F)(F)F)o1 | 13µM* | 8.2µM* | 0.0 | 10.4% | -12.3 | 5.3%
COc1ccccc1N1CCN(C(=O)c2sc3nc(-c4ccccc4)cn3c2C)CC1 | 18.4µM* | 16.4µM* | -75.5* | u | 10.7 | 2.1%
COc1cccc(/C=C/C(=O)N2CCN(S(=O)(=O)c3ccccc3)CC2)c1OC | -2.0% | -27.7% | -27.1 | 1.1% | 3.5 | 3.1%
O=C(/C(=C/c1ccncc1)n1ccnc1)c1ccc(Cl)cc1Cl | 13µM* | 16.4µM* | -10.3 | u | -11.1 | 5.6%
CC(C)(C)c1nc2cc(Cl)c([N+](=O)[O-])cc2o1 | 23.1µM* | u | u | 17.0% | -7.3 | 0.0%
COc1ccc(S(=O)(=O)N(C)[C@H]2C[C@H]3c4cc(Oc5ccccc5C)ccc4CCN3C(=O)[C@H]2[C@H](C)O)cc1 | 6.51µM* | 9.2µM* | u | x | x | x
O=C(CC12CC3CC(CC(C3)C1)C2)NC(=S)NCc1ccccc1 | 18.4µM* | u | -9.8 | 4.9% | -0.7 | -2.7%
Cc1[nH]c2ccc(C(=O)N3CCCC3)cc2c1C | -1.5% | 20.0% | -7.7 | u | u | 4.1%
O=C(O)C1OC(Oc2cc3oc(-c4ccccc4)cc(=O)c3c(O)c2O)C(O)C(O)C1O (stereo not given) | u | 23.1µM* | 0.8 | u | 5.9 | 5.5%
CC1(C(=O)NCc2cccc(C(F)(F)F)c2)CCN1CCc1ccccc1 (stereo not given) | u | u | -9.1 | x | x | x
O=C(Nc1ccnn1C1CCN(Cc2cccc(O)c2)CC1)C1CCCC1 | 1.6% | -3.2% | i | 11.0% | 1.6 | 2.5%[56.1 µM]
CN(C(=O)COC(=O)c1ccc2c(c1)OCO2)c1c(N)n(Cc2ccccc2)c(=O)[nH]c1=O | 6.7% | 3.8% | -0.9 | 8.2% | -0.2 | x
CCn1cc(C(=O)N2CCN(c3cc(Cl)ccc3C)CC2)c(=O)c2cc(S(=O)(=O)N3CCOCC3)ccc21 | u | -8.9% | x | x | x | 0.0%
Clc1ccccc1N=C1NN=C(c2cccs2)CS1 | -1.9% | -3.9% | -76.7* | u | -0.2 | 0.0%
CC1CC(C)CN(C(=O)COC(=O)c2ccc3c(c2)OCO3)C1 (stereo not given) | -10.2% | -4.2% | -4.9 | u | -14.5 | 0.3%
CC(=O)Nc1ccc(Nc2cc(C)nc3c(-c4ccc(Cl)cc4)c(C)nn23)cc1 | u | u | u | -14.9% | 4.8 | -2.7%
CN(C)C(CNC(=O)c1c(F)cccc1Cl)c1ccco1 (stereo not given) | -5.8% | 2.1% | 14.6 | 11.3% | 4.0 | 0.0%
CSCCC(=O)Nc1cc(S(=O)(=O)N2CCOCC2)ccc1N1CCN(C)CC1 | -15.1% | -13.0% | -72.2* | 6.7% | -1.7 | 1.2%
CCOC(=O)c1c(C)[nH]c(C)c1S(=O)(=O)NCC(=O)Nc1cccc(C#N)c1 | u | -12.4% | x | x | x | 5.3%
CC1(C(=O)NCCc2c[nH]c3ccccc23)C=CCN1C(=O)c1ccccc1 (stereo not given) | 1.7% | -22.4% | 17.2 | 15.2% | -10.1 | 0.0%
CC(=O)c1ccc(NC(=O)C2CCC(CNS(=O)(=O)c3cccs3)CC2)cc1 (stereo not given) | -2.1% | 8.6% | x | x | x | 5.0%
C/[N+]([O-])=C/c1c(OCc2ccccc2)ccc2ccccc12 | 23.1µM* | -0.9% | -11.2 | u | -8.5 | x
